Records with an inconclusive call do not appear. A number with no mark means an inactive call. Calls come from the whole dose curve; as a rule, active = well fitted cell-killing curve with a large enough effect in the repeat runs; inconclusive = weak or mixed curves; inactive = flat fitted curve, though single readings scatter.
% is set by controls: 0 for no effect and ±100 for the full control effect.

The assay in a line: qHTS RealTime-Glo MT Cell Viability Assay in HepG2 cells - 16 hour (AID 1224885). Note: nearly all actives have a fitted effect of over 50% in size. The following applies: RealTime-Glo luminescence; series mostly up to 76.8 µM; activity change, negative = cytotoxic: at the top concentration. The source says:
U.S. Tox21 Program National Center for Advancing Translational Sciences [NCATS] NIH Chemical Genomics Center [NCGC] U.S. Environmental Protection Agency [EPA] National Institutes of Environmental Health Sciences [NIEHS] National Toxicology Program [NTP] U.S. Food and Drug Administration [FDA] Tox21 Assay Overview: Measure of cell viability is critical in the cell-base assay. Analysis of cell viability is necessary for the characterization of cell responses to cytotoxic drugs and environmental stress. A RealTime-Glo MT Cell Viability Assay to monitor cell viability in real time of continues cell culture during 40 hours of compound treatment was used to screen Tox21 10K library compounds in HepG2 cells. The RealTime-Glo MT Cell Viability Assay is a nonlytic, homogeneous, bioluminescent method to measure cell viability in real time using a simple, plate-based method. The assay involves adding NanoLuc luciferase and a cell-permeant prosubstrate to cells in culture. Viable cells reduce the proprietary prosubstrate to generate a substrate for NanoLuc luciferase. This substrate diffuses from cells into the surrounding culture medium, where it is rapidly used by the NanoLuc Enzyme to produce a luminescent signal. The signal correlates with the number of viable cells, making the assay well suited for cytotoxicity studies.
Tox21 Assay Protocol Summary: The mixture of HepG2 cell suspension and reagents were dispensed at 600cells/6 ul/well in 1536-well tissue culture treated black solid bottom plates using a Multidrop dispenser. After the assay plates were incubated at a 37 C/5% CO2 incubator for 5 hours, 23 nL of compounds dissolved in DMSO, positive and negative controls was transferred to the assay plate by a pintool work station. The plates were incubated at 37 C for 40 hours. The luminescence intensity were measured at 0h, 8h, 16h, 24h, 32h and 40h time points using ViewLux plate reader during compound treatment.
For orientation: In qHTS, concentration-response curves come from the screen itself.
Take `CCn1ccc(NS(=O)(=O)c2ccc(N)cc2)nc1=O`: the “activity change, negative = cytotoxic” value was 0.693% [at 35.3 µM].
Take `O=C(Nc1ccc(Cl)c(Cl)c1)C1CC1`: the “activity change, negative = cytotoxic” value was -4.03% [at 35.3 µM].
The figure for `O=C1c2ccccc2C(=O)N1CCl` is -0.313%; for `Oc1ccccc1-c1nnco1` it is 3.23% [at 35.3 µM].
The value for `O=C(O)Cc1ccc(Cl)cc1Cl` was 0.466%; that for `CC(CO)c1ccccc1` (stereo not given) was 1.52%; that for `COc1ccc(S(=O)(=O)N2c3ccc(Cl)cc3[C@@](O)(c3ccccc3Cl)[C@H]2C(=O)N2CCC[C@@H]2C(N)=O)cc1OC` was -7.2% [at 35.3 µM].
The figure for `C=COCCOCCOCCOC=C` is -1.39%; for `CCCCNC1CC(C)(C)NC(C)(C)C1` it is -0.247%; for `CCCOC(OCCC)OCCC` it is 0.43%.
`O=S(=O)(O)CCN1CCN(CCO)CC1`: the “activity change, negative = cytotoxic” value is 3.13%.
For `CN(C)c1ccc(C=O)cc1`, the “activity change, negative = cytotoxic” value is 0.676%.
The value for `C=C(C)C(=O)OCCOP(=O)(O)OCCOC(=O)C(=C)C` was 0.0435%; that for `Nc1ncnc(Nc2ccccc2)n1` was -1.34% [at 35.3 µM]; that for `CCCCCCCC/C=C\CCCCCCCC(=O)OCCCC` was 1.32% [at 15.8 µM].
As to `N[C@@H](CCC(=O)N[C@@H](CS)C(=O)NCC(=O)O)C(=O)O`, the activity change, negative = cytotoxic is 2.53% [at 15.8 µM].
Regarding `COc1ccc(-c2cc(=O)c3c(O)cc(O[C@@H]4O[C@H](CO[C@@H]5O[C@@H](C)[C@H](O)[C@@H](O)[C@H]5O)[C@@H](O)[C@H](O)[C@H]4O)cc3o2)cc1O`, the “activity change, negative = cytotoxic” value is 1.6% [at 35.3 µM].
Consider `O=C(O)c1ccc(Cl)cc1Cl`, for which the “activity change, negative = cytotoxic” value is 1.84%.
The figure for `CCOc1cc(NC(C)=O)ccc1C(=O)OC` is 0.27% [at 35.3 µM].
The value for `CCOc1cc([N+](=O)[O-])c(OCC)cc1N1CCOCC1` was -6.77%; that for `O=C(OCC(O)CO)c1ccccc1Nc1ccnc2c(C(F)(F)F)cccc12` (stereo not given) was -21.9% [at 35.3 µM]; that for `C=C(C)C(=O)OCc1ccccc1` was -0.91%.
On to `C[C@H](N)[C@H](O)c1cccc(O)c1`, for which the “activity change, negative = cytotoxic” value was -0.848% [at 35.3 µM].
Take `O=C1c2cccc3c2[C@H](CCC3)CN1[C@@H]1CN2CCC1CC2`: the “activity change, negative = cytotoxic” value was 0.483% [at 35.3 µM].
For the compound `C=CCCCCCCCCCCCC`, the “activity change, negative = cytotoxic” value was 2.03%.
On to `COc1cc(N)ccc1C`, for which the “activity change, negative = cytotoxic” value is 3.5%.
The figure for `CCCCCOC(=O)CCC` is 0.947%.
For `c1ccc2nccnc2c1`, the “activity change, negative = cytotoxic” value is 1.04%.
Take `COC(=O)[C@@H]1[C@H]2C[C@H]3c4[nH]c5ccccc5c4CCN3C[C@@H]2CC[C@@H]1O`: the “activity change, negative = cytotoxic” value is -1.73% [at 35.3 µM].
With `CC1(CO)CN(c2ccccc2)NC1=O` (stereo not given), the “activity change, negative = cytotoxic” value is 0.0447%.
`CC(C)CCCCOC(=O)c1ccccc1C(=O)OCCCCC(C)C`: the “activity change, negative = cytotoxic” value was -1.08%.
Turning to `CC(=O)OC(C)OC(=O)C(C)c1ccc(-c2ccccc2)c(F)c1` (stereo not given), the “activity change, negative = cytotoxic” value was 2.32% [at 35.3 µM].
As to `Cc1ccc2c(c1)OCC(=O)CO2`, the “activity change, negative = cytotoxic” value is 2.33%.
The figure for `O=Cc1ccc(Cl)c(Cl)c1` is 2.52%; for `O=C(OCC1(COC(=O)c2cccnc2)CCCC(COC(=O)c2cccnc2)(COC(=O)c2cccnc2)C1O)c1cccnc1` it is 1.99% [at 35.3 µM]; for `OCCC(F)(F)C(F)(F)C(F)(F)C(F)(F)C(F)(F)C(F)(F)C(F)(F)C(F)(F)F` it is 7.01%.
As to `CCCOC(=O)C(C)O` (stereo not given), the “activity change, negative = cytotoxic” value was -2.86%.
The figure for `O=C(CS(=O)Cc1ccco1)NC/C=C\COc1cc(CN2CCCCC2)ccn1` (stereo not given) is 2.28% [at 35.3 µM].
On to `COc1cc(C(=S)N2CCOCC2)cc(OC)c1OC`, for which the “activity change, negative = cytotoxic” value was 0.778% [at 35.3 µM].
On to `C[Si](C)=O`, for which the activity change, negative = cytotoxic was 0.315% [at 6.97 µM].

Source of the values: PubChem BioAssay (Tox21).
